This is a sample that favours compounds with a hit; in the whole collection about 0.93% have one here.
HIV TAR-Tat: TAR RNA-Tat peptide displacers, HIV-1, primary screen, biochemical, FRET, FAM/TAMRA-labeled Tat; HIV-1 TAR RNA, Tat peptide displacement FRET; hits give high values; z-score (no concentration beside the values); 100,000 compounds, 0.6% hits; active = z-score of 3 or more in at least 2 runs
CDC25B-CDK2 inh: primary biochemical HTRF screen for blockers of M-phase inducer phosphatase 2 binding to CDK2/cyclin A; HTRF CDC25B-CDK2/CyclinA binding, anti-His/anti-Flag; hits give high values; z-score (no concentration beside the values); 94,000 compounds, 0.72% hits; AID 1259370, 2018; in the data active = z-score above about 3.2
Active calls of the source: *.

What do the screens show for `Clc1cccc(Nc2nnc(Cc3cccnc3)c3ccccc23)c1`?
HIV TAR-Tat: 1.5; CDC25B-CDK2 inh: -0.39

How did C/C(=C\c1ccccc1)c1nnc2[nH]c(=O)n(C)c(=O)c2n1 do in these assays?
HIV TAR-Tat: 19*; CDC25B-CDK2 inh: -0.65

What do the screens show for `Cc1ccc(-n2cnc3cc(NCc4ccncc4)ccc32)cc1`?
HIV TAR-Tat: -0.08; CDC25B-CDK2 inh: 3.5

Results for Cc1c(NS(=O)(=O)c2cn(C)cn2)c(=O)n(-c2ccccc2)n1C ?
HIV TAR-Tat: 1.2; CDC25B-CDK2 inh: -1.2

How did COc1ccc(Cl)c(Cn2c(NCCN)nc3c2c(=O)n(C)c(=O)n3C)c1 do in these assays?
HIV TAR-Tat: 3.6*; CDC25B-CDK2 inh: 4.6

How did CCCCn1c(C(O)CC)nc2ccccc21 (stereo unspecified) do in these assays?
HIV TAR-Tat: 2.1; CDC25B-CDK2 inh: -0.46

How did O=S(=O)(c1ccc(F)cc1)N1CCN(c2nc3ccccc3n3cccc23)CC1 do in these assays?
HIV TAR-Tat: 2.5; CDC25B-CDK2 inh: -2.2

Results for CC(C)NC(=O)c1sc(=S)n2c1[nH]c(=O)c1ccc(C(=O)NC(C)c3ccccc3)cc12 (stereo unspecified) ?
HIV TAR-Tat: 0.68

How did O=c1[nH]nc(-c2ccc(F)cc2)c2c1Nc1nnnn1C2c1ccccc1Cl (stereo unspecified) do in these assays?
HIV TAR-Tat: 1.4; CDC25B-CDK2 inh: -0.3

Results for CCC(C)C1NC(=S)N(Cc2ccccc2)C1=O (stereo unspecified) ?
CDC25B-CDK2 inh: -1.1

How did N[C@@H](Cc1cnc[nH]1)C(=O)O do in these assays?
CDC25B-CDK2 inh: -0.77

How did Cc1ccc(C)c(N2CCN(c3c(-c4ccc(C)c(C)c4)c(=O)c3=O)CC2)c1 do in these assays?
HIV TAR-Tat: 13*

Results for COCCCNc1nc2c(S(=O)(=O)c3ccccc3)nnn2c2ccccc12 ?
HIV TAR-Tat: 1.1; CDC25B-CDK2 inh: -1.9

Results for CC1(C)OC(=O)C(=Cc2ccc(OCc3ccc(F)cc3)c([N+](=O)[O-])c2)C(=O)O1 ?
CDC25B-CDK2 inh: -1.6

What do the screens show for `N#CC1=C2SCN(C3CCCCC3)CN2C(=O)CC1c1ccc(Cl)cc1` (stereo unspecified)?
HIV TAR-Tat: -2.2; CDC25B-CDK2 inh: 0.07

What do the screens show for `O=C(NCCCN1CCN(c2ccccc2)CC1)Nc1ccc(F)cc1F`?
HIV TAR-Tat: 2.1; CDC25B-CDK2 inh: -1.5

What do the screens show for `CN(CC(=O)NCCC1=CCCCC1)S(=O)(=O)c1cccc2cccnc12`?
HIV TAR-Tat: -1.1; CDC25B-CDK2 inh: -0.39

Results for O=S(=O)(c1cnc[nH]1)N1CCCC(CN2CCc3ccccc3C2)C1 (stereo unspecified) ?
HIV TAR-Tat: 0.86

What do the screens show for `COc1cc(CNc2ccc3[nH]c(=O)[nH]c3c2)cc(Br)c1OC`?
HIV TAR-Tat: -0.05; CDC25B-CDK2 inh: 8.7*

Results for Cc1cccc(N2CSC3=C(C#N)C(c4ccc(F)cc4)CC(=O)N3C2)c1 (stereo unspecified) ?
HIV TAR-Tat: -1.2; CDC25B-CDK2 inh: 4.1*

What do the screens show for `CC(C)N(Cc1nc(-c2ccc(Cl)cc2)no1)C(=O)NC1CCCCC1`?
HIV TAR-Tat: 1.6; CDC25B-CDK2 inh: -0.61

How did Cc1cccc(-c2nc3sc(N4CCN(Cc5ccncc5)CC4)nn3c2NC(C)(C)C)c1 do in these assays?
HIV TAR-Tat: 1.1

Results for COC(=O)c1sc2ccccc2c1Cl ?
HIV TAR-Tat: 1.9; CDC25B-CDK2 inh: 1.3

What do the screens show for `CCC(O)c1nc2ccccc2n1CCCOc1cc(C)cc(C)c1` (stereo unspecified)?
HIV TAR-Tat: 1.7; CDC25B-CDK2 inh: -1.3

Results for O=c1[nH]c(-c2ccccc2O)nc2c1Cc1cc(Cl)ccc1O2 ?
HIV TAR-Tat: 2.2; CDC25B-CDK2 inh: -1.3

What do the screens show for `CCn1cnc2cc(NCc3ccco3)ccc21`?
HIV TAR-Tat: 0.58; CDC25B-CDK2 inh: 16*

How did CCOC(=O)Cn1cnc2nn(-c3ccccc3)cc2c1=O do in these assays?
HIV TAR-Tat: 5.1*; CDC25B-CDK2 inh: 3.6

Results for O=C1NC(c2cccnc2)c2c1n[nH]c2-c1ccco1 (stereo unspecified) ?
HIV TAR-Tat: -5.5; CDC25B-CDK2 inh: 8.9*

Results for O=C(Nc1ccc(O)cc1)c1cccc(-n2cnnc2)n1 ?
HIV TAR-Tat: 12*

Results for Cc1noc(/C=C/N2CCOCC2)c1S(=O)(=O)N1CCN(c2ccccc2F)CC1 ?
HIV TAR-Tat: 1.4

How did COc1ccc(Cl)cc1NC(=O)Cn1nc2c(cc1=O)CCC2 do in these assays?
HIV TAR-Tat: -1; CDC25B-CDK2 inh: -1.3

What do the screens show for `CC(N)=NCCCC[C@@H](N)C(=O)O`?
CDC25B-CDK2 inh: 0.56

Results for CCc1cc(C=N)c([S-])s1.CCc1cc(C=N)c([S-])s1.[Zn+2] ?
CDC25B-CDK2 inh: 19*

How did Cc1ccc(-c2nn3c(C)nnc3s2)cc1 do in these assays?
HIV TAR-Tat: 0.49; CDC25B-CDK2 inh: -0.67

How did CCOC(=O)c1ncn(-c2ccccc2)n1 do in these assays?
HIV TAR-Tat: 0.55; CDC25B-CDK2 inh: -1.9

Results for O=C(NC1CCCC1)c1ccc(CS(=O)c2ccccc2Cl)o1 (stereo unspecified) ?
HIV TAR-Tat: 0.9

What do the screens show for `Cn1c(=O)sc2cc(NC(=O)Cn3c(=O)oc4ccccc43)ccc21`?
HIV TAR-Tat: 1.7; CDC25B-CDK2 inh: 7.5*

How did O=C(c1ccc2c(=O)n(Cc3ccc4c(c3)OCO4)c(=O)[nH]c2c1)N1CCN(c2ccccn2)CC1 do in these assays?
HIV TAR-Tat: -0.92

What do the screens show for `COc1ccc(OC)c(C2/C(=C(/O)c3ccc(C)cc3)C(=O)C(=O)N2c2cccnc2)c1` (stereo unspecified)?
HIV TAR-Tat: 0.4; CDC25B-CDK2 inh: 6*

How did O=C(Nc1ccc2c(c1)C(=O)c1ccccc1C2=O)c1ccccc1 do in these assays?
CDC25B-CDK2 inh: -0.85

What do the screens show for `CC(C)CC(=O)N[C@H](C(=O)N[C@H](C(=O)N[C@@H](CC(C)C)[C@@H](O)CC(=O)N[C@@H](C)C(=O)N[C@@H](CC(C)C)[C@@H](O)CC(=O)O)C(C)C)C(C)C`?
HIV TAR-Tat: 19*

How did Cc1ccccc1Nc1nc(NCc2ccco2)c2ccccc2n1 do in these assays?
HIV TAR-Tat: -0.17; CDC25B-CDK2 inh: 6*

What do the screens show for `O=C1c2cccc3c(SCCO)ccc(c23)C(=O)N1CCc1ccccn1`?
CDC25B-CDK2 inh: 7.8*

Results for Cc1nc(-c2cc(C#N)c(Sc3ccccc3)nc2C)cs1 ?
CDC25B-CDK2 inh: -1.4

Results for Cc1cc2c(cc3n2CC(C)(C(=O)NC2CCCCC2)N(C2CCCCC2)C3=O)o1 (stereo unspecified) ?
HIV TAR-Tat: 2.8

How did COc1ccccc1C1CC(=O)C2=C(C1)NC(C)=C(C(=O)OCC1CCCO1)C2c1cccs1 (stereo unspecified) do in these assays?
HIV TAR-Tat: 1.6; CDC25B-CDK2 inh: -1.1

How did CCOCCCNc1nc2c(S(=O)(=O)c3ccccc3)nnn2c2ccccc12 do in these assays?
HIV TAR-Tat: 11*; CDC25B-CDK2 inh: -0.96

Results for Cc1cc2nc(-c3cc(N)ccc3O)oc2cc1C ?
HIV TAR-Tat: 3; CDC25B-CDK2 inh: 1.6

What do the screens show for `O=C1C=CC2=C3c4cc(O)c(O)cc4CC3(O)COC2=C1O` (stereo unspecified)?
HIV TAR-Tat: 20*

What do the screens show for `O=C(NCc1ccccc1)c1sc(=S)n2c1[nH]c(=O)c1ccccc12`?
HIV TAR-Tat: 8.4*

Results for CCOc1cccc(-c2nc3c(c(=O)[nH]2)Cc2cccc(OCC)c2O3)c1O ?
HIV TAR-Tat: 7.2*; CDC25B-CDK2 inh: 0.25

Results for CN(C)c1nc(-c2ccccc2O)nc2ccccc12 ?
HIV TAR-Tat: 0.27; CDC25B-CDK2 inh: -5.2

What do the screens show for `N#CC1=C2SCN(c3ccc(F)cc3)CN2C(=O)CC1c1c(F)cccc1Cl` (stereo unspecified)?
HIV TAR-Tat: -0.67; CDC25B-CDK2 inh: 1.2

Compound activity as filed in PubChem BioAssay.
